# Assay results from the supplement of paper PMC11732987, “Enantioselective OTUD7B fragment discovery through chemoproteomics screening and high-throughput optimisation” (Communications Chemistry, 2025).
# Unmarked numbers belong to inactive results.
# Compound: ClCC(=O)NC1(CCCC1)C#N
# Assay: log2 ratio of Biotin-Ahx-Ub-VS probe labelling (compound/DMSO); higher = less target engagement, active = hit call of the paper (q ≤ 0.05, log2 ratio ≤ -1)
# Conditions: compound concentration: 50uM; treatment time: 3 h
# Method: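 Round 2 competitive ABPP in HEK293T lysate. Compounds were tested at 50 and 200 µM for 3 h, followed by Biotin-Ahx-Ub-VS enrichment and diaPASEF LC-MS/MS. Values are the average log2 ratio (compound/DMSO) from an unpaired t-test (n=3 treated, n=26 DMSO).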
# Chain of UniProt P62068 (P62068 whole entry): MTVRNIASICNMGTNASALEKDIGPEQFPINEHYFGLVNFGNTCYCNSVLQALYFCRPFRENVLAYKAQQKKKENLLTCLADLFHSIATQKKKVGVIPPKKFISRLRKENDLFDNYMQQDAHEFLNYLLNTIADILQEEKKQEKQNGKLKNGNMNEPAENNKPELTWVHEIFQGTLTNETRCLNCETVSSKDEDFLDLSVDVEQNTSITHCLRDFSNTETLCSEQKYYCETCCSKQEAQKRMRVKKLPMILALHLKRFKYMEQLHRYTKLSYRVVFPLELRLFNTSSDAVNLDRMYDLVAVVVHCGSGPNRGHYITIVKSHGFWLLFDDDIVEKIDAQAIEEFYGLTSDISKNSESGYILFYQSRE
# Chain of UniProt Q93009 (Q93009 whole entry, looked up): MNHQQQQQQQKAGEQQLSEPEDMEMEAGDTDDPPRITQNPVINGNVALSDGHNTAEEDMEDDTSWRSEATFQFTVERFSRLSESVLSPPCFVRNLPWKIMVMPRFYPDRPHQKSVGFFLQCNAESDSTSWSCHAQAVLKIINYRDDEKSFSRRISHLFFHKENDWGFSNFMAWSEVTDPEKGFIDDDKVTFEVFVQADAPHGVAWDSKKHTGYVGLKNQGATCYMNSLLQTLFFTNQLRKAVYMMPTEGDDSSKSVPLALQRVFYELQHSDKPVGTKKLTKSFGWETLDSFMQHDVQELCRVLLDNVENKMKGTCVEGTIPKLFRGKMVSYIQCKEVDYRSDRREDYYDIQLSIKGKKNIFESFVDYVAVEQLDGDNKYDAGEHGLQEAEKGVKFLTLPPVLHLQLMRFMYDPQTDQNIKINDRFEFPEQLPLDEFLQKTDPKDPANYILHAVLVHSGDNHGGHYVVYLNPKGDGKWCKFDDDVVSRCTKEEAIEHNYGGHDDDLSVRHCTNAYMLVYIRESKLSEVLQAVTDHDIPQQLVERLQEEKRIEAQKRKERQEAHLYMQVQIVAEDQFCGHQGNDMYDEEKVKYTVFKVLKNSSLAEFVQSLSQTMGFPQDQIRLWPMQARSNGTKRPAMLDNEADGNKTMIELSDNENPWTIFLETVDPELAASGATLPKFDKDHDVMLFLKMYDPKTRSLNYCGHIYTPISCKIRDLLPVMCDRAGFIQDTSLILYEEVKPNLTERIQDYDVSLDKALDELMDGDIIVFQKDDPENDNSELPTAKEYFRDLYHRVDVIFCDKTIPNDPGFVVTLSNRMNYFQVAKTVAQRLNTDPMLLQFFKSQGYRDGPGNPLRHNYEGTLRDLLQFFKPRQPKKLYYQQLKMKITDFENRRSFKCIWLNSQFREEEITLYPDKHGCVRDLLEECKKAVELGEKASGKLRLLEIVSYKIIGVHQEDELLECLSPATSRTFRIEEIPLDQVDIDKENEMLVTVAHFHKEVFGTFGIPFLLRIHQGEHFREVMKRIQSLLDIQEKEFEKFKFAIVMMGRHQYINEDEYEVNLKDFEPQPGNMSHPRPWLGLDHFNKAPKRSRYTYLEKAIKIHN
# Chain of UniProt Q8NB14 (Q8NB14 whole entry): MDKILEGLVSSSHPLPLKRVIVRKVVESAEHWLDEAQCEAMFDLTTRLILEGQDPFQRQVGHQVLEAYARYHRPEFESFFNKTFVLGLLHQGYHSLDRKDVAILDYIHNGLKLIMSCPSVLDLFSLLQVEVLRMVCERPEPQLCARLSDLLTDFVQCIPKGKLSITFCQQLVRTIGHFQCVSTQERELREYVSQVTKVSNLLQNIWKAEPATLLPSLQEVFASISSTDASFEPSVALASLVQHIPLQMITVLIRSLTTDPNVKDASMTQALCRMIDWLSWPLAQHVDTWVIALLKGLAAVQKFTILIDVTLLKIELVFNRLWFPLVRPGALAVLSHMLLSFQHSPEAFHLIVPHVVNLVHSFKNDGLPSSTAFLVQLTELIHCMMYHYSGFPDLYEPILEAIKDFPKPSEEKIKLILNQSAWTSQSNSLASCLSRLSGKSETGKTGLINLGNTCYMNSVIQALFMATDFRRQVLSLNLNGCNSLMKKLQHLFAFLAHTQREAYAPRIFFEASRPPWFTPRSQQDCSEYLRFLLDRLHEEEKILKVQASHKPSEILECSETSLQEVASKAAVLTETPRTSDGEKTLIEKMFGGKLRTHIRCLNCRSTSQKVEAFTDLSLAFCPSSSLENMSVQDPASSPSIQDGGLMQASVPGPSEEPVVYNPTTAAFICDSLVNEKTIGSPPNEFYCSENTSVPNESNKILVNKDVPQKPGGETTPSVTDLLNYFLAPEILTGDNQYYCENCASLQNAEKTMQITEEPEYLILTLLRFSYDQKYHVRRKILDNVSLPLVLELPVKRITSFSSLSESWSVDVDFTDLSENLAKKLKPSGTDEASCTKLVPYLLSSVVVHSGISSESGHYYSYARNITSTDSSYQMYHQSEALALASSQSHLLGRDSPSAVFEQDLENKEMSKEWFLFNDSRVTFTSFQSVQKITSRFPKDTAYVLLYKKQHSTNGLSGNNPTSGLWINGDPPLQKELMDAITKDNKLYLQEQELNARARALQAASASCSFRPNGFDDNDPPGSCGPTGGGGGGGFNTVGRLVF
# Chain of UniProt Q9NUU6 (Q9NUU6 whole entry): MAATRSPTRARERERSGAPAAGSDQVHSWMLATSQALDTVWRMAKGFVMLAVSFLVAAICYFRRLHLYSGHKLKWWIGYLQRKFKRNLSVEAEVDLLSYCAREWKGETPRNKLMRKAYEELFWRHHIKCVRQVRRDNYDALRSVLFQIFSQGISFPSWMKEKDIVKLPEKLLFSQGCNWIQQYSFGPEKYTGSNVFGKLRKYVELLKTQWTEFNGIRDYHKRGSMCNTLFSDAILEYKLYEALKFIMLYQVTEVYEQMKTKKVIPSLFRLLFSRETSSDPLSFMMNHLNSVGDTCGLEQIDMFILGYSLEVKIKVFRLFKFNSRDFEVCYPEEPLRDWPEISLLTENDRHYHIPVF
# Chain of UniProt P54578 (P54578 whole entry): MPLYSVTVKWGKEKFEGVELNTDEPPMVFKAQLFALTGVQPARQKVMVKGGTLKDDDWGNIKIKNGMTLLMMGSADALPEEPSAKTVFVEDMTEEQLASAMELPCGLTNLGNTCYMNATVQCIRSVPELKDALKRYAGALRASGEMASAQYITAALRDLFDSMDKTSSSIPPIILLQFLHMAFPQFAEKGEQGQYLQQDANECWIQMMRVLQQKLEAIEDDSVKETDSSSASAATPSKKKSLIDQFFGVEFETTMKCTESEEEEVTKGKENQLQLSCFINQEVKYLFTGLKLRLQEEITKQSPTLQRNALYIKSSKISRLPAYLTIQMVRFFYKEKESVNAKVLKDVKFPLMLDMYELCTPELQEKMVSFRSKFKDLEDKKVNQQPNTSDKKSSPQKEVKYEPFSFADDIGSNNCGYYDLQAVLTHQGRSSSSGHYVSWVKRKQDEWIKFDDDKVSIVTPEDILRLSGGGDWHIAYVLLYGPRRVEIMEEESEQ
# Chain of UniProt P54252 (P54252 whole entry): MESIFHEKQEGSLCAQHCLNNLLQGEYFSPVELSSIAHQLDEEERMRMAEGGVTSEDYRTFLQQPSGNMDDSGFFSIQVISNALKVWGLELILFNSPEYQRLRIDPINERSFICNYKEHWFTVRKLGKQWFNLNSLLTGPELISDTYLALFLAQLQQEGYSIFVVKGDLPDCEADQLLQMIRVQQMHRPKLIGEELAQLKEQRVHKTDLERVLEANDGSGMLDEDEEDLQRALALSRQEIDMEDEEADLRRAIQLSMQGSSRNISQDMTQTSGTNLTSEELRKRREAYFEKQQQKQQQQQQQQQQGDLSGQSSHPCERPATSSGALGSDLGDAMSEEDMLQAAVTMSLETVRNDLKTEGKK
# Chain of UniProt O00303 (O00303 whole entry): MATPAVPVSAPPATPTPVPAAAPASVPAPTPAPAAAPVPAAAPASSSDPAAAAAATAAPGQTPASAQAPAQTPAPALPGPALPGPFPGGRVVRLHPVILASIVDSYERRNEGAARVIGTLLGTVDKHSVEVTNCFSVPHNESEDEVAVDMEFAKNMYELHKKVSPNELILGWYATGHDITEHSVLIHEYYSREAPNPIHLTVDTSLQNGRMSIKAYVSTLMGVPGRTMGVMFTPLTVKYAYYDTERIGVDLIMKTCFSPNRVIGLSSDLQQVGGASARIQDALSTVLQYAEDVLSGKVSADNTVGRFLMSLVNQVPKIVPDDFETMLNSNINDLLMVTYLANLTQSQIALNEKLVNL
# Chain of UniProt Q4G0A6 (Q4G0A6 whole entry): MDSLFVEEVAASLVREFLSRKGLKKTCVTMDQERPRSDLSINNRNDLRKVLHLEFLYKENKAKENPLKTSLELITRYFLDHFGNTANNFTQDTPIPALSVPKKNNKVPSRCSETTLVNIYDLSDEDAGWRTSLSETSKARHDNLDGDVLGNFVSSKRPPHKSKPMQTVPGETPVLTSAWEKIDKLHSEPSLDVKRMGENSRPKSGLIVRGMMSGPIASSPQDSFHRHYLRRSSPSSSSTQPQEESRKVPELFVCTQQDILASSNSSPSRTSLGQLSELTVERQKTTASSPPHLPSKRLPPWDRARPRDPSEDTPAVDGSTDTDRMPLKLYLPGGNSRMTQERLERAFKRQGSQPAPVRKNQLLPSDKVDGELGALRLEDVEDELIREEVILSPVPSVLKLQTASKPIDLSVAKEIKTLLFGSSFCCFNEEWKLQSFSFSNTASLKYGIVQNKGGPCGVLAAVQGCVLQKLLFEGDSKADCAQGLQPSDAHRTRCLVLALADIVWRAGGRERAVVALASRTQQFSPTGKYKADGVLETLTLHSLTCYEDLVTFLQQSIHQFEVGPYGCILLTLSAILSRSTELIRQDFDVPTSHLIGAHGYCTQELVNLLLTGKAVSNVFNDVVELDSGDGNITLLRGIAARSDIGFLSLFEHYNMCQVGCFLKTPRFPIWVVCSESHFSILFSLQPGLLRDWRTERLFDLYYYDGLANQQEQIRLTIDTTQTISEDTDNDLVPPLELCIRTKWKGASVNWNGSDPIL
row,Target,log2 ratio of Biotin-Ahx-Ub-VS probe labelling
1,VCPIP1 (UniProt Q96JH7),-0.312
2,USP38 (UniProt Q8NB14),-0.219
3,USP12 (UniProt O75317),-0.429
4,USP46 (UniProt P62068),-0.274
5,COPS5 (UniProt Q92905),0.531
6,USP14 (UniProt P54578),0.0754
7,UniProt O00487,0.252
8,EIF3H (UniProt O15372),-0.0689
9,ATXN3 (UniProt P54252),-0.261
10,MINDY4 (UniProt Q4G0A6),-0.742
11,USP22 (UniProt Q9UPT9),0.0772
12,OTUD6B (UniProt Q8N6M0),-0.241
13,PSMD7 (UniProt P51665),-1.2
14,OTUD4 (UniProt Q01804),-1.46 (active)
15,FAM105A (UniProt Q9NUU6),-0.0646
16,UniProt Q9P2H5,-0.223
17,EIF3F (UniProt O00303),0.000219
18,USP54 (UniProt Q70EL1),-0.959
19,USP7 (UniProt Q93009),-0.163
20,USP25 (UniProt Q9UHP3),-0.312

# Same assay, conditions: compound concentration: 200uM; treatment time: 3 h
row,Target,log2 ratio of Biotin-Ahx-Ub-VS probe labelling
1,VCPIP1 (UniProt Q96JH7),-0.217
2,USP38 (UniProt Q8NB14),-0.177
3,USP12 (UniProt O75317),0.0646
4,USP46 (UniProt P62068),-0.249
5,COPS5 (UniProt Q92905),0.0873
6,USP14 (UniProt P54578),0.244
7,UniProt O00487,0.0206
8,EIF3H (UniProt O15372),0.0852
9,ATXN3 (UniProt P54252),0.039
10,MINDY4 (UniProt Q4G0A6),0.517
11,USP22 (UniProt Q9UPT9),-0.266
12,OTUD6B (UniProt Q8N6M0),-0.219
13,PSMD7 (UniProt P51665),-0.91
14,OTUD4 (UniProt Q01804),-1.76 (active)
15,FAM105A (UniProt Q9NUU6),0.0452
16,UniProt Q9P2H5,-0.102
17,EIF3F (UniProt O00303),0.192
18,USP54 (UniProt Q70EL1),-2.5 (active)
19,USP7 (UniProt Q93009),-0.0621
20,USP25 (UniProt Q9UHP3),-1.01 (active)
